Laboratory results taken from article PMC5700166.

Assays:
Experiment in all cases: protein-binding microarray (PBM); PBM: ~300 nM protein, 6 mM HEPES pH 7.8, 80 mM KCl, 0.5 mM EDTA, 0.5 mM EGTA, 6% glycerol, 35 ng/ul poly-dIdC, 1% milk, 1 h, room temperature; Ap Aiptasia and Nv Nematostella (sea anemones) / Co Capsaspora / Aq Amphimedon (sponge) / Dm Drosophila / Hu human; RHD is the Rel homology domain; high values mean tight binding
Settings in all cases: dsDNA, one strand shown
GST-Ap-NF-kB RHD = target: T1, GST-Ap-NF-kB RHD (Exaiptasia pallida (Aiptasia), UniProt A0A913YAJ5 2-422)
T1 sequence: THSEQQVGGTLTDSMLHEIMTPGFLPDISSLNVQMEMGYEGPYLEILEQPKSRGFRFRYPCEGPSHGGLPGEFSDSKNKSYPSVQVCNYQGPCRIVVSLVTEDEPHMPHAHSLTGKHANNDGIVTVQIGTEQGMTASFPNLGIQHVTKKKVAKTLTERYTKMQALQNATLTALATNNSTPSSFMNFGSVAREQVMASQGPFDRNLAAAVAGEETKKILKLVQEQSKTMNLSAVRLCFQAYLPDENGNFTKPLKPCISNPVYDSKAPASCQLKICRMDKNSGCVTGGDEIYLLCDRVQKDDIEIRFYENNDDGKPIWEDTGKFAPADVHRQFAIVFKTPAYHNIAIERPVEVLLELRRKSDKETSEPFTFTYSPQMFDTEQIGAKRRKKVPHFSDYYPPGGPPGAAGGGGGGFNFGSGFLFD

[1] = target: T2, GST-Nv-NF-kB (Cys allele) (Nematostella vectensis, UniProt E5G601 2-411)
T2 sequence: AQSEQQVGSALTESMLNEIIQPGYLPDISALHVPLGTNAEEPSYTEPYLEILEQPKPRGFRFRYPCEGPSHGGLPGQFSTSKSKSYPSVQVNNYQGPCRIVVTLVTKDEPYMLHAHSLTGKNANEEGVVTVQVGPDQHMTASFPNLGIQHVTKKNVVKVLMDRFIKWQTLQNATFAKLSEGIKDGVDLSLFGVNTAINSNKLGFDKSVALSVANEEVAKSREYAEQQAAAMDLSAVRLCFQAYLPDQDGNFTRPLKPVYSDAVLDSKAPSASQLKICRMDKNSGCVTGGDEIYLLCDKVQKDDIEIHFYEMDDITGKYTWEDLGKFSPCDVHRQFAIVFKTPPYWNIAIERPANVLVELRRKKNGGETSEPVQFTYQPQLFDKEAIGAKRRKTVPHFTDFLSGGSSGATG

GST-Co-NF-kB = target: T3, GST-Co-NF-kB (Capsaspora owczarzaki, UniProt F1ARL5 200-546)
T3 sequence: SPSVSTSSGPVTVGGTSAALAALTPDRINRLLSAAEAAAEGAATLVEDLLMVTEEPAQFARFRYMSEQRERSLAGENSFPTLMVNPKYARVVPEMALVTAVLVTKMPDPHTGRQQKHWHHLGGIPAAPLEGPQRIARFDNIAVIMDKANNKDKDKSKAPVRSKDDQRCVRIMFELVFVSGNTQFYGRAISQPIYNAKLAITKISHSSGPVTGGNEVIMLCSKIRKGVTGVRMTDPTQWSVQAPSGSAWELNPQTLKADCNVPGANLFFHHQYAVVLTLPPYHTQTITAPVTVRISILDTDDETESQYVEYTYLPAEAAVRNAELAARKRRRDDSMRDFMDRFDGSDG

GST-Dm-Relish = target: T4, GST-Dm-Relish (Drosophila melanogaster, UniProt Q94527 99-473)
T4 sequence: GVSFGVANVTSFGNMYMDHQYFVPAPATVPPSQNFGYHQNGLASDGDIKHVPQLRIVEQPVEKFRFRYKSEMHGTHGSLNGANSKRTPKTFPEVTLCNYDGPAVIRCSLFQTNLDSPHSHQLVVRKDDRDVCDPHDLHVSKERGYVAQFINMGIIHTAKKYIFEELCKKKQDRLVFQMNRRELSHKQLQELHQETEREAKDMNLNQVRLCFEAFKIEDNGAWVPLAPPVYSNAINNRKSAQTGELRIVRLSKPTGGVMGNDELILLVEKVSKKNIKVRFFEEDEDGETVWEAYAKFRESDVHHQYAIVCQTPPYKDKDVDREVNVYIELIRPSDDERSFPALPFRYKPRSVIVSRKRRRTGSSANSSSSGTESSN

GST-Aq-NF-kB = target: T5, GST-Aq-NF-kB (Amphimedon queenslandica, UniProt A9Y5G7 2-389)
T5 sequence: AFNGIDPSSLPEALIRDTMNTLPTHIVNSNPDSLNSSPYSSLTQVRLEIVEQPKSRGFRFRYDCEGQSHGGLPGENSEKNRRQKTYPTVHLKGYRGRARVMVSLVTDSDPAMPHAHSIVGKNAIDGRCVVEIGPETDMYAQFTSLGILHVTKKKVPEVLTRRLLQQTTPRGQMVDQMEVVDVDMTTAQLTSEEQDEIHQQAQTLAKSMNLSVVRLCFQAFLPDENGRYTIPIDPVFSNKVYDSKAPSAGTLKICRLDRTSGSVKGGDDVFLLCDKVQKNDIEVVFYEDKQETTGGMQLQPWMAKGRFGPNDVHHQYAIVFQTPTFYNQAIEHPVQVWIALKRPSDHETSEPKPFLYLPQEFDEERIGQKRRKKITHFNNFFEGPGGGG

Row | Sequence | binding signal (GST-Ap-NF-kB RHD) | binding signal [1] | binding signal (GST-Co-NF-kB) | binding signal (GST-Dm-Relish) | binding signal (GST-Aq-NF-kB)
1 | CCGATTAACATCAGGGGACGGGATGATGTTAATCGGGTCTTGATTCGCTTGACGCTGCTG | 4.78 z-score | 3.92 z-score | 2.14 z-score | 1.43 z-score | 3.92 z-score
2 | CCGATTAACATCAGGGGAAGGAATGATGTTAATCGGGTCTTGATTCGCTTGACGCTGCTG | 3.87 z-score | 5.34 z-score | 6.35 z-score | 3.59 z-score | 4.05 z-score
3 | CCGATTAACATCACCCGGGAAAATGATGTTAATCGGGTCTTGATTCGCTTGACGCTGCTG | 2.61 z-score | 3.28 z-score | 5.18 z-score | 1.52 z-score | 2.6 z-score
4 | CCGATTAACATCAGAAAATCCCATGATGTTAATCGGGTCTTGATTCGCTTGACGCTGCTG | 4.49 z-score | 4.29 z-score | 1.54 z-score | 7.07 z-score | 4.36 z-score
5 | CCGATTAACATCAGGGAACTTTATGATGTTAATCGGGTCTTGATTCGCTTGACGCTGCTG | 4.27 z-score | 4.23 z-score | 2.81 z-score | 4.83 z-score | 5.17 z-score
6 | CCGATTAACATCAGGGGACACCCTGATGTTAATCGGGTCTTGATTCGCTTGACGCTGCTG | 5.89 z-score | 4.47 z-score | 3.91 z-score | 7.15 z-score | 6.52 z-score
7 | CCGATTAACATCAATCCCCCCCGTGATGTTAATCGGGTCTTGATTCGCTTGACGCTGCTG | 6.49 z-score | 4.68 z-score | 7.66 z-score | 6.77 z-score | 5.33 z-score
8 | CCGATTAACATCAAATCACCCCCTGATGTTAATCGGGTCTTGATTCGCTTGACGCTGCTG | 4.73 z-score | 4.59 z-score | 6.61 z-score | 4.37 z-score | 5.32 z-score
9 | CCGATTAACATCAAGGGATTTTCTGATGTTAATCGGGTCTTGATTCGCTTGACGCTGCTG | 5.78 z-score | 6.63 z-score | 1.57 z-score | 6.57 z-score | 6.65 z-score
10 | CCGATTAACATCAGGCCCCCCCCTGATGTTAATCGGGTCTTGATTCGCTTGACGCTGCTG | 5.7 z-score | 4.06 z-score | 3.96 z-score | 6.13 z-score | 5.74 z-score
11 | CCGATTAACATCACTGGGAAAACTGATGTTAATCGGGTCTTGATTCGCTTGACGCTGCTG | 1.79 z-score | 2.36 z-score | 5.25 z-score | 1.48 z-score | 1.81 z-score
12 | CCGATTAACATCAGGGGGGCACCTGATGTTAATCGGGTCTTGATTCGCTTGACGCTGCTG | 4.84 z-score | 3.13 z-score | 3.02 z-score | 3.62 z-score | 4.5 z-score
13 | CCGATTAACATCAAAAACTACCCTGATGTTAATCGGGTCTTGATTCGCTTGACGCTGCTG | 4.12 z-score | 3.21 z-score | 3.13 z-score | 5.43 z-score | 4.72 z-score
14 | CCGATTAACATCAGGACTGTCCCTGATGTTAATCGGGTCTTGATTCGCTTGACGCTGCTG | 4.85 z-score | 5.38 z-score | 1.21 z-score | 3.04 z-score | 7.35 z-score
15 | CCGATTAACATCAATATACCCCCTGATGTTAATCGGGTCTTGATTCGCTTGACGCTGCTG | 6.61 z-score | 4.24 z-score | 6.57 z-score | 3.69 z-score | 4.03 z-score
16 | CCGATTAACATCACGGGGAGTCCTGATGTTAATCGGGTCTTGATTCGCTTGACGCTGCTG | 7.06 z-score | 3.95 z-score | 4.24 z-score | 8.09 z-score | 5.02 z-score
17 | CCGATTAACATCAAACACTCCCCTGATGTTAATCGGGTCTTGATTCGCTTGACGCTGCTG | 4.43 z-score | 3.84 z-score | 3.52 z-score | 1.65 z-score | 4.61 z-score
18 | CCGATTAACATCACGTAAATCCCTGATGTTAATCGGGTCTTGATTCGCTTGACGCTGCTG | 2.65 z-score | 2.8 z-score | 1.01 z-score | 7.13 z-score | 3.3 z-score
19 | CCGATTAACATCAGGGAATGTACTGATGTTAATCGGGTCTTGATTCGCTTGACGCTGCTG | 2.21 z-score | 3.28 z-score | 2.29 z-score | 7.08 z-score | 4.86 z-score
20 | CCGATTAACATCAAACAAACCCCTGATGTTAATCGGGTCTTGATTCGCTTGACGCTGCTG | 4.35 z-score | 3.42 z-score | 1.74 z-score | 3.06 z-score | 3.95 z-score
21 | CCGATTAACATCAGATATTTCCCTGATGTTAATCGGGTCTTGATTCGCTTGACGCTGCTG | 3.25 z-score | 5.95 z-score | 5.03 z-score | 2.31 z-score | 6.38 z-score
22 | CCGATTAACATCAGGGGCTACCCTGATGTTAATCGGGTCTTGATTCGCTTGACGCTGCTG | 4.03 z-score | 3.47 z-score | 1.76 z-score | 3.48 z-score | 6.2 z-score
23 | CCGATTAACATCACAGGGAAAAATGATGTTAATCGGGTCTTGATTCGCTTGACGCTGCTG | 2.81 z-score | 4.49 z-score | 5.03 z-score | 1.6 z-score | 3.9 z-score
24 | CCGATTAACATCACAGCCCCCCCTGATGTTAATCGGGTCTTGATTCGCTTGACGCTGCTG | 4.64 z-score | 3.58 z-score | 3.34 z-score | 4.81 z-score | 3.82 z-score
25 | CCGATTAACATCAAAATTCCCATTGATGTTAATCGGGTCTTGATTCGCTTGACGCTGCTG | 3.68 z-score | 6.03 z-score | 3.56 z-score | 6.03 z-score | 4.99 z-score
26 | CCGATTAACATCAGGGAATATAATGATGTTAATCGGGTCTTGATTCGCTTGACGCTGCTG | 3.2 z-score | 3.59 z-score | 3.13 z-score | 1.66 z-score | 3.14 z-score
27 | CCGATTAACATCAGGGGGTCACCTGATGTTAATCGGGTCTTGATTCGCTTGACGCTGCTG | 3.61 z-score | 2.23 z-score | 1.96 z-score | 6.03 z-score | 4.39 z-score
28 | CCGATTAACATCAGGGGAAGGACTGATGTTAATCGGGTCTTGATTCGCTTGACGCTGCTG | 4.32 z-score | 4.53 z-score | 4.12 z-score | 8.23 z-score | 5.22 z-score
